# Many of the other results were omitted from the sample, so the strongest signals are more common in it than they were.
# Columns and labels:
# Assay in all cases: glycan array binding signal (z-score within array); higher = stronger binding
# Conditions in all cases: glycan notation: IUPAC condensed, linker removed
# [1] = biological target: Fuc(a1-2)Gal(b1-3)GlcNAc(b1-2)Man(a1-3)[Fuc(a1-2)Gal(b1-3)GlcNAc(b1-2)Man(a1-6)]Man(b1-4)GlcNAc(b1-4)GlcNAc
# Summary of the method: (§1)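 From the Consortium for Functional Glycomics database, 3228 arrays were curated, keeping only those whose protein sequence was available. Binding is given as a within-array Z-score averaged across arrays sharing a protein sequence and across linkers. Negative Z-scores can be read as non-binding.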
# [2] = biological target: Fuc(a1-2)Gal(b1-3)GlcNAc(b1-3)[Gal(b1-4)[Fuc(a1-3)]GlcNAc(b1-6)]Gal(b1-4)Glc
# Summary of the method: as §1
# [3] = biological target: Fuc(a1-2)Gal(b1-3)[Fuc(a1-4)]GlcNAc(b1-2)Man(a1-3)[Fuc(a1-2)Gal(b1-3)[Fuc(a1-4)]GlcNAc(b1-2)Man(a1-6)]Man(b1-4)GlcNAc(b1-4)GlcNAc
# Summary of the method: as §1
# Fuc(a1-2)Gal(b1-4)GlcNAc = biological target: Fuc(a1-2)Gal(b1-4)GlcNAc
# Summary of the method: as §1
# Fuc(a1-2)Gal6S(b1-4)Glc = biological target: Fuc(a1-2)Gal6S(b1-4)Glc
# Summary of the method: as §1
# Fuc(a1-2)[Gal(a1-3)]Gal = biological target: Fuc(a1-2)[Gal(a1-3)]Gal
# Summary of the method: as §1
# [4] = biological target: Fuc(a1-2)[Gal(a1-3)]Gal(b1-4)[Fuc(a1-3)]Glc
# Summary of the method: as §1
# [5] = biological target: Fuc(a1-2)[GalNAc(a1-3)]Gal(b1-3)GalNAc(a1-3)[Fuc(a1-2)]Gal(b1-4)GlcNAc
# Summary of the method: as §1
# [6] = biological target: Fuc(a1-2)[GalNAc(a1-3)]Gal(b1-3)GalNAc(b1-3)Gal(a1-4)Gal(b1-4)Glc
# Summary of the method: as §1
# [7] = biological target: Fuc(a1-2)[GalNAc(a1-3)]Gal(b1-4)Glc
# Summary of the method: as §1
# [8] = biological target: Fuc(a1-2)[GalNAc(a1-3)]Gal(b1-4)GlcNAc(b1-2)Man(a1-3)[Fuc(a1-2)[GalNAc(a1-3)]Gal(b1-4)GlcNAc(b1-2)Man(a1-6)]Man(b1-4)GlcNAc(b1-4)GlcNAc
# Summary of the method: as §1
# [9] = biological target: Fuc(a1-2)[GalNAc(a1-3)]Gal(b1-4)GlcNAc(b1-3)Gal(b1-4)GlcNAc(b1-3)Gal(b1-4)GlcNAc
# Summary of the method: as §1
# [10] = biological target: Fuc(a1-2)[GalNAc(a1-3)]Gal(b1-4)GlcNAc(b1-3)[Fuc(a1-2)[GalNAc(a1-3)]Gal(b1-4)GlcNAc(b1-6)]GalNAc
# Summary of the method: as §1
# [11] = biological target: Fuc(a1-2)[GalNAc(a1-4)]Gal(b1-4)GlcNAc
# Summary of the method: as §1
# [12] = biological target: Fuc(a1-3)[Gal(b1-4)]GlcNAc(b1-4)Gal(b1-4)[Fuc(a1-3)]GlcNAc(b1-4)Gal(b1-4)[Fuc(a1-3)]GlcNAc
# Summary of the method: as §1
# Gal(a1-4)GlcNAc = biological target: Gal(a1-4)GlcNAc
# Summary of the method: as §1
# Gal(b1-2)Gal = biological target: Gal(b1-2)Gal
# Summary of the method: as §1
# Gal(b1-3)GalNAc = biological target: Gal(b1-3)GalNAc
# Summary of the method: as §1
# [13] = biological target: Gal(b1-3)GlcNAc(b1-2)[Gal(b1-3)GlcNAc(b1-6)]Man(a1-6)[Gal(b1-3)GlcNAc(b1-2)Man(a1-3)]Man(b1-4)GlcNAc(b1-4)GlcNAc
# Summary of the method: as §1
# [14] = biological target: Gal(b1-3)GlcNAc(b1-6)GalNAc
# Summary of the method: as §1
# [15] = biological target: Gal(b1-3)[Neu5Ac(a2-6)]GalNAc
# Summary of the method: as §1
# Gal(b1-4)Glc = biological target: Gal(b1-4)Glc
# Summary of the method: as §1
# [16] = biological target: Gal(b1-4)GlcNAc(b1-2)Man(a1-3)[Gal(b1-4)GlcNAc(b1-2)Man(a1-6)]Man(b1-4)GlcNAc(b1-4)GlcNAc
# Summary of the method: as §1
# [17] = biological target: Gal(b1-4)GlcNAc(b1-2)Man(a1-3)[GlcNAc(b1-4)][Gal(b1-4)GlcNAc(b1-2)Man(a1-6)]Man(b1-4)GlcNAc(b1-4)GlcNAc
# Summary of the method: as §1
# [18] = biological target: Gal(b1-4)GlcNAc(b1-2)Man(a1-6)[GlcNAc(b1-2)Man(a1-3)]Man(b1-4)GlcNAc(b1-4)GlcNAc
# Summary of the method: as §1
# [19] = biological target: Gal(b1-4)GlcNAc(b1-3)[Gal(b1-4)GlcNAc(b1-6)]Gal(b1-4)GlcNAc
# Summary of the method: as §1
# Gal3S(b1-4)GlcNAc = biological target: Gal3S(b1-4)GlcNAc
# Summary of the method: as §1
# Gal4S(b1-4)GlcNAc = biological target: Gal4S(b1-4)GlcNAc
# Summary of the method: as §1
# GalNAc(a1-3)Gal = biological target: GalNAc(a1-3)Gal
# Summary of the method: as §1
# GalNAc(a1-3)GalNAc = biological target: GalNAc(a1-3)GalNAc
# Summary of the method: as §1
# [20] = biological target: GalNAc(a1-3)GalNAc(b1-3)Gal(a1-4)Gal(b1-4)Glc
# Summary of the method: as §1
# [21] = biological target: GalNAc(a1-3)GalNAc(b1-3)Gal(a1-4)Gal(b1-4)GlcNAc
# Summary of the method: as §1
# GalNAc(b1-3)GalNAc = biological target: GalNAc(b1-3)GalNAc
# Summary of the method: as §1
# Glc(b1-4)Glc = biological target: Glc(b1-4)Glc
# Summary of the method: as §1
# GlcA(b1-6)Gal = biological target: GlcA(b1-6)Gal
# Summary of the method: as §1
# [22] = biological target: GlcNAc(a1-3)Gal(b1-4)GlcNAc
# Summary of the method: as §1
# [23] = biological target: GlcNAc(a1-4)Gal(b1-4)GlcNAc(b1-3)Gal(b1-4)GlcNAc
# Summary of the method: as §1
# [24] = biological target: GlcNAc(a1-4)Gal(b1-4)GlcNAc(b1-3)Gal(b1-4)GlcNAc(b1-3)Gal(b1-4)GlcNAc
# Summary of the method: as §1
# [25] = biological target: GlcNAc(a1-6)Gal(b1-4)GlcNAc
# Summary of the method: as §1
# [26] = biological target: GlcNAc(b1-3)Gal(b1-4)GlcNAc(b1-3)Gal(b1-4)GlcNAc(b1-2)Man(a1-3)[GlcNAc(b1-3)Gal(b1-4)GlcNAc(b1-3)Gal(b1-4)GlcNAc(b1-2)Man(a1-6)]Man(b1-4)GlcNAc(b1-4)[Fuc(a1-6)]GlcNAc
# Summary of the method: as §1
# Kdn(a2-3)Gal(b1-3)GalNAc = biological target: Kdn(a2-3)Gal(b1-3)GalNAc
# Summary of the method: as §1
# Kdn(a2-3)Gal(b1-4)Glc = biological target: Kdn(a2-3)Gal(b1-4)Glc
# Summary of the method: as §1
# Kdn(a2-6)Gal(b1-4)GlcNAc = biological target: Kdn(a2-6)Gal(b1-4)GlcNAc
# Summary of the method: as §1
# Man(a1-2)Man(a1-3)Man = biological target: Man(a1-2)Man(a1-3)Man
# Summary of the method: as §1
# [27] = biological target: Neu5Ac(a2-3)Gal(b1-4)GlcNAc6S
# Summary of the method: as §1
# [28] = biological target: Neu5Ac(a2-3)Gal(b1-4)[Fuc(a1-3)]GlcNAc(b1-3)Gal(b1-4)[Fuc(a1-3)]GlcNAc(b1-3)Gal(b1-4)[Fuc(a1-3)]GlcNAc
# Summary of the method: as §1
# [29] = biological target: Neu5Ac(a2-6)Gal(b1-4)GlcNAc(b1-2)Man(a1-3)[Man(a1-6)]Man(b1-4)GlcNAc(b1-4)GlcNAc
# Summary of the method: as §1
# [30] = biological target: Neu5Ac(a2-6)Gal(b1-4)GlcNAc(b1-2)Man(a1-6)Man(b1-4)GlcNAc(b1-4)GlcNAc
# Summary of the method: as §1
# [31] = biological target: Neu5Ac(a2-6)Gal(b1-4)GlcNAc(b1-2)Man(a1-6)[GlcNAc(b1-2)Man(a1-3)]Man(b1-4)GlcNAc(b1-4)GlcNAc
# Summary of the method: as §1
# [32] = biological target: Neu5Ac(a2-6)Gal(b1-4)GlcNAc(b1-3)Gal(b1-4)GlcNAc(b1-6)[Gal(b1-3)]GalNAc
# Summary of the method: as §1
# [33] = biological target: Neu5Ac(a2-6)Gal(b1-4)GlcNAc(b1-3)Gal(b1-4)[Fuc(a1-3)]GlcNAc(b1-3)Gal(b1-4)[Fuc(a1-3)]GlcNAc
# Summary of the method: as §1
# [34] = biological target: Neu5Ac(a2-6)Gal(b1-4)GlcNAc(b1-3)[Neu5Ac(a2-6)Gal(b1-4)GlcNAc(b1-6)]GalNAc
# Summary of the method: as §1
# [35] = biological target: Neu5Ac(a2-6)Gal(b1-4)GlcNAc(b1-6)[Gal(b1-3)]GalNAc
# Summary of the method: as §1
# [36] = biological target: Neu5Ac(a2-6)GalNAc(b1-4)GlcNAc6S
# Summary of the method: as §1
# [37] = biological target: Neu5Ac(a2-8)Neu5Ac(a2-3)Gal(b1-3)GalNAc(b1-4)[Neu5Ac(a2-8)Neu5Ac(a2-3)]Gal(b1-4)Glc
# Summary of the method: as §1
# Neu5Gc(a2-3)Gal(b1-4)Glc = biological target: Neu5Gc(a2-3)Gal(b1-4)Glc
# Summary of the method: as §1
binder,measurement,setting,value
"HPAIIITrx (Helix pomatia), Q1KM18 (protein) MLFVTIISLGLLAIVHGQCALKTIAFSAAIDREQTFDANQVVIYDIVITNHGNAYDNSTGLFTAPVDGMYSFQLNLLTIKEKEGWLELVHNGQLKVSVYAKQDSTYDSSSNSVIIKMKEGDRVNVRAHKKSGLFGRDDELYNTFSGHFLSGL",glycan array binding signal (z-score),[1],3.03
same,glycan array binding signal (z-score),[2],-0.143
same,glycan array binding signal (z-score),[3],3.07
same,glycan array binding signal (z-score),Fuc(a1-2)Gal(b1-4)GlcNAc,-0.3
same,glycan array binding signal (z-score),Fuc(a1-2)Gal6S(b1-4)Glc,-0.211
same,glycan array binding signal (z-score),Fuc(a1-2)[Gal(a1-3)]Gal,-0.256
same,glycan array binding signal (z-score),[4],-0.413
same,glycan array binding signal (z-score),[5],4.37
same,glycan array binding signal (z-score),[6],3.47
same,glycan array binding signal (z-score),[7],2.02
same,glycan array binding signal (z-score),[8],6.33
same,glycan array binding signal (z-score),[9],2.94
same,glycan array binding signal (z-score),[10],3.2
same,glycan array binding signal (z-score),[11],3.52
same,glycan array binding signal (z-score),[12],-0.564
same,glycan array binding signal (z-score),Gal(a1-4)GlcNAc,-0.387
same,glycan array binding signal (z-score),Gal(b1-2)Gal,0.163
same,glycan array binding signal (z-score),Gal(b1-3)GalNAc,-0.149
same,glycan array binding signal (z-score),[13],-0.132
same,glycan array binding signal (z-score),[14],-0.368
same,glycan array binding signal (z-score),[15],-0.314
same,glycan array binding signal (z-score),Gal(b1-4)Glc,-0.056
same,glycan array binding signal (z-score),[16],-0.38
same,glycan array binding signal (z-score),[17],-0.402
same,glycan array binding signal (z-score),[18],-0.301
same,glycan array binding signal (z-score),[19],-0.21
same,glycan array binding signal (z-score),Gal3S(b1-4)GlcNAc,-0.024
same,glycan array binding signal (z-score),Gal4S(b1-4)GlcNAc,-0.358
same,glycan array binding signal (z-score),GalNAc(a1-3)Gal,2.5
same,glycan array binding signal (z-score),GalNAc(a1-3)GalNAc,3.35
same,glycan array binding signal (z-score),[20],5.39
same,glycan array binding signal (z-score),[21],4.56
same,glycan array binding signal (z-score),GalNAc(b1-3)GalNAc,-0.254
same,glycan array binding signal (z-score),Glc(b1-4)Glc,-0.122
same,glycan array binding signal (z-score),GlcA(b1-6)Gal,-0.196
same,glycan array binding signal (z-score),[22],0.416
same,glycan array binding signal (z-score),[23],1.69
same,glycan array binding signal (z-score),[24],2.06
same,glycan array binding signal (z-score),[25],-0.341
same,glycan array binding signal (z-score),[26],-0.228
same,glycan array binding signal (z-score),Kdn(a2-3)Gal(b1-3)GalNAc,-0.152
same,glycan array binding signal (z-score),Kdn(a2-3)Gal(b1-4)Glc,0.214
same,glycan array binding signal (z-score),Kdn(a2-6)Gal(b1-4)GlcNAc,-0.263
same,glycan array binding signal (z-score),Man(a1-2)Man(a1-3)Man,-0.321
same,glycan array binding signal (z-score),[27],-0.337
same,glycan array binding signal (z-score),[28],0.089
same,glycan array binding signal (z-score),[29],-0.533
same,glycan array binding signal (z-score),[30],-0.31
same,glycan array binding signal (z-score),[31],-0.492
same,glycan array binding signal (z-score),[32],-0.292
same,glycan array binding signal (z-score),[33],-0.392
same,glycan array binding signal (z-score),[34],-0.408
same,glycan array binding signal (z-score),[35],-0.3
same,glycan array binding signal (z-score),[36],-0.278
same,glycan array binding signal (z-score),[37],-0.38
same,glycan array binding signal (z-score),Neu5Gc(a2-3)Gal(b1-4)Glc,-0.237
